Results: PubChem BioAssay AID1159580 (chemical genetic matrix, 2015)
The campaign covered roughly 5,500 compounds. About 2,000 (36%) were called active. Another 18% or so got no clear call; they are omitted. Rule as the data show it: active = normalized growth mostly below about 0.91 (no sharp cut-off); inconclusive = no clear call, values can overlap the other calls; inactive = mostly above about 0.92. Some of the results follow.

Assay: chemical genetic growth profiling, strain panel (AID 1159580);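 also: tested at 20 µM; growth read once vehicle control cultures reached saturation at 30 °C; 1 = growth at the plate median or of vehicle wells; lower values mean less growth of the strain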
Conditions: S. cerevisiae deletion strains, growth OD

Measured: normalized growth

O=c1[nH]c2cc(Cl)ccc2c(O)c1-c1ccc(Oc2ccccc2)cc1
inactive: locus YAL040C, strain CLN3, hits give low values 1 | locus YCL061C, strain MRC1 (second series), hits give low values 0.993 | locus YDR150W, strain NUM1, hits give low values 0.992 | locus YDR363W, strain ESC2, hits give low values 1 | locus YER002W, strain NOP16, hits give low values 1.01 | locus YGR078C, strain PAC10, hits give low values 1.01 | locus YJR075W, strain HOC1, hits give low values 0.987 | locus YMR263W, strain SAP30, hits give low values 0.999 | locus YMR307W, strain GAS1, hits give low values 0.983 | locus YNL128W, strain TEP1, hits give low values 1.02 | locus YNL153C, strain GIM3, hits give low values 1.03 | locus YNL175C, strain NOP13, hits give low values 1 | locus YNL197C, strain WHI3, hits give low values 1.01 | locus YNL224C, strain SQS1, hits give low values 1 | locus YNL322C, strain KRE1, hits give low values 0.988 | locus YOR083W, strain WHI5 (second series), hits give low values 0.99 | locus YPL055C, strain LGE1, hits give low values 1.01

O=C(O)c1cc(O)c2c(c1)[C@@H]([C@@H]1c3cc(C(=O)O)cc(O)c3C(=O)c3c(O[C@H]4O[C@H](CO)[C@@H](O)[C@H](O)[C@H]4O)cccc31)c1cccc(O[C@H]3O[C@H](CO)[C@@H](O)[C@H](O)[C@H]3O)c1C2=O
inactive: locus YHR030C, strain SLT2, hits give low values 1.09 | locus YHR079C, strain IRE1, hits give low values 1.08 | locus YJL095W, strain BCK1, hits give low values 1.02 | locus YJR066W, strain TOR1, hits give low values 1 | locus YLR113W, strain HOG1, hits give low values 1.06 | locus YNL183C, strain NPR1, hits give low values 1.02 | locus YOR231W, strain MKK1, hits give low values 1.05 | locus YPL256C, strain CLN2, hits give low values 1.08
